Experimental data from ChEMBL document CHEMBL4513146, “CO-ADD screening of Karazin Kharkiv National University (Ukraine) compounds”.
Results with a measured potency or affinity are listed apart.

These compounds were tested on Candida albicans. Conditions: Concentration 32 ug.mL-1; ASSAY_TEST Inhibition of Fungal Growth; detection method Absorption (OD530).

Compound | Inhibition [%]
CCc1ccc(N(Cc2ccc(OC)cc2)S(=O)(=O)c2cccn3c(C)nnc23)cc1 | 3.18
COC(=O)c1ccccc1NC(=O)Cn1nc2c(Oc3ccc(C)cc3)nccn2c1=O | -2.14
CCc1nnc2ccc(S(=O)(=O)N(Cc3cccc(OC)c3)c3cccc(F)c3)cn12 | 2.06
COC(=O)c1ccc(NC(=O)Cn2nc3c4sc(N5CCCC5)nc4ncn3c2=O)cc1 | 1.38
Cc1cccc(Oc2nc3ccccc3n3c(=O)n(CC(=O)Nc4ccc5c(c4)OCCO5)nc23)c1C | -0.7
CCOc1ccc(-n2ccn3c(SC(C)C(=O)Nc4cc(OC)cc(OC)c4)nnc3c2=O)cc1 (stereo not given) | 1.5
Cc1cc(C)cc(Nc2nc(C)cc3nn(CC(=O)Nc4ccc(Cl)cc4)c(=O)n23)c1 | 5.41
COc1cccc(Oc2nccn3c(=O)n(CC(=O)Nc4ccc(OC)c(OC)c4)nc23)c1 | 1.42
CCc1ccc(N(Cc2ccc(Cl)cc2)S(=O)(=O)c2cccn3c(C)nnc23)cc1 | 3.63
Cc1ccc(-c2ccc3nn(CC(=O)Nc4c(C)cccc4C)c(=O)n3n2)cc1C | -0.71
CCCCN(CC)c1ccc2nnc(CCc3nc(-c4ccc5c(c4)OCO5)no3)n2n1 | 3.29
Cc1ccc(CNC(=O)Cn2nc3c(Sc4cccc(F)c4)nccn3c2=O)cc1 | 4.04
Cc1cc2nn(CC(=O)Nc3cc(F)ccc3C)c(=O)n2c(Nc2ccc(C)c(F)c2)n1 | 3.99
Cc1nnc2c(=O)n(CC(=O)Nc3ccc(Cl)cc3)c3ccccc3n12 | -0.59
COc1cc(NC(=O)Cn2nc3c(Sc4cccc(F)c4)nccn3c2=O)cc(OC)c1 | 1.46
CCC(Sc1nnc2c(=O)n(-c3cccc(OC)c3)ccn12)C(=O)Nc1ccccc1C (stereo not given) | 0.82
COc1ccc(NC(=O)Cn2nc3c4cc(-c5ccc(C)cc5)nn4ccn3c2=O)cc1 | -0.28
Cc1ccc(Oc2nccn3c(=O)n(CC(=O)NCc4ccccc4Cl)nc23)cc1 | 1.69
O=C(Cn1nc2nc(Nc3ccc(F)cc3)ccn2c1=O)N1CCOCC1 | 2.63
COc1cccc(Sc2nc3ccccc3n3c(=O)n(CC(=O)Nc4ccc(C)cc4)nc23)c1 | 4.31
O=C(Cn1nc2ccc(-c3ccc(Cl)cc3)nn2c1=O)Nc1ccccc1 | 1.7
COc1cccc(CNC(=O)CSc2nnc3c4cc(-c5cc(C)ccc5C)nn4ccn23)c1OC | 2.62
COc1ccc(N(Cc2cccc(OC)c2)S(=O)(=O)c2ccc3nnc(C)n3c2)cc1 | 0.91
CCOC(=O)c1ccccc1NC(=O)Cn1nc2c(Oc3ccccc3)nccn2c1=O | 0.37
COc1ccc(CNC(=O)CSc2nnc3c4cc(-c5ccc(C)cc5)nn4ccn23)cc1OC | -0.42

These compounds were tested on Cryptococcus neoformans. Conditions: Concentration 32 ug.mL-1; ASSAY_TEST Inhibition of Fungal Growth; detection method Resazurin; Absorption (OD600-OD570); plate type 384well; NBS; CORNING #3640.

Compound | Inhibition [%]
Cc1cccc(CN(c2ccc(Cl)cc2)S(=O)(=O)c2cccn3c(C)nnc23)c1 | -9.68
O=c1c2nnc(SCc3ccc(Cl)cc3)n2ccn1-c1ccc(F)c(F)c1 | -5.11
COc1ccc(OC)c(NC(=O)Cn2nc3ccc(-c4ccc(C)cc4)nn3c2=O)c1 | -12.04
Cc1ccccc1Nc1cc(C)n2c(=O)n(CCc3ccccc3)nc2n1 | -4.15
CCOC(=O)N1CCN(C(=O)CCc2nnc3c4cc(-c5ccc(F)cc5)nn4ccn23)CC1 | -14.63
CCc1cccc(NC(=O)Cn2nc3nc(N4CCCCCC4)ccn3c2=O)c1 | -9.37
COc1ccccc1-n1ccn2c(SCC(=O)c3ccc(C)cc3C)nnc2c1=O | -10.37
COc1cccc(-n2ccn3c(SCC(=O)Nc4ccc(F)cc4F)nnc3c2=O)c1 | -12.76
CCOc1ccccc1NC(=O)Cn1nc2c(SC3CCCCC3)nccn2c1=O | -21.42
Cc1cc2nn(CC(=O)Nc3ccccc3F)c(=O)n2c(Nc2ccc(F)c(C)c2)n1 | -5.54
CCOc1ccccc1NC(=O)Cn1nc2c(N3CCN(c4ccccc4)CC3)nccn2c1=O | -7.83
CCc1ccc(N(Cc2ccccc2)S(=O)(=O)c2cccn3c(CC)nnc23)cc1 | -8.52
Cc1ccccc1-c1noc(Cn2nc3ccc(-c4ccccc4)nn3c2=O)n1 | -15.26
CCOc1ccc(NC(=O)Cn2c(=O)c3nnc(C(C)C)n3c3ccccc32)cc1 | -9.3
Cc1ccc(-c2cc3c4nn(CC(=O)Nc5ccccc5F)c(=O)n4ccn3n2)cc1C | -15.58
CCc1ccc(N(Cc2ccc(OC)cc2)S(=O)(=O)c2cccn3c(C)nnc23)cc1 | -10.92
COC(=O)c1ccccc1NC(=O)Cn1nc2c(Oc3ccc(C)cc3)nccn2c1=O | -10.13
CCc1nnc2ccc(S(=O)(=O)N(Cc3cccc(OC)c3)c3cccc(F)c3)cn12 | -7.44
COC(=O)c1ccc(NC(=O)Cn2nc3c4sc(N5CCCC5)nc4ncn3c2=O)cc1 | -4.89
Cc1cccc(Oc2nc3ccccc3n3c(=O)n(CC(=O)Nc4ccc5c(c4)OCCO5)nc23)c1C | -31.77

Compound | Inhibition [%]
CCOc1ccc(-n2ccn3c(SC(C)C(=O)Nc4cc(OC)cc(OC)c4)nnc3c2=O)cc1 (stereo not given) | -3.58
Cc1cc(C)cc(Nc2nc(C)cc3nn(CC(=O)Nc4ccc(Cl)cc4)c(=O)n23)c1 | -4.1
COc1cccc(Oc2nccn3c(=O)n(CC(=O)Nc4ccc(OC)c(OC)c4)nc23)c1 | -6.14
CCc1ccc(N(Cc2ccc(Cl)cc2)S(=O)(=O)c2cccn3c(C)nnc23)cc1 | -5.55
Cc1ccc(-c2ccc3nn(CC(=O)Nc4c(C)cccc4C)c(=O)n3n2)cc1C | -7.01
CCCCN(CC)c1ccc2nnc(CCc3nc(-c4ccc5c(c4)OCO5)no3)n2n1 | -4.25
Cc1ccc(CNC(=O)Cn2nc3c(Sc4cccc(F)c4)nccn3c2=O)cc1 | -11.39
Cc1cc2nn(CC(=O)Nc3cc(F)ccc3C)c(=O)n2c(Nc2ccc(C)c(F)c2)n1 | -7.37
Cc1nnc2c(=O)n(CC(=O)Nc3ccc(Cl)cc3)c3ccccc3n12 | -11.19
COc1cc(NC(=O)Cn2nc3c(Sc4cccc(F)c4)nccn3c2=O)cc(OC)c1 | -6.36
CCC(Sc1nnc2c(=O)n(-c3cccc(OC)c3)ccn12)C(=O)Nc1ccccc1C (stereo not given) | -7.71
COc1ccc(NC(=O)Cn2nc3c4cc(-c5ccc(C)cc5)nn4ccn3c2=O)cc1 | -12.53
Cc1ccc(Oc2nccn3c(=O)n(CC(=O)NCc4ccccc4Cl)nc23)cc1 | -7.33
O=C(Cn1nc2nc(Nc3ccc(F)cc3)ccn2c1=O)N1CCOCC1 | -13.19
COc1cccc(Sc2nc3ccccc3n3c(=O)n(CC(=O)Nc4ccc(C)cc4)nc23)c1 | -30.42
O=C(Cn1nc2ccc(-c3ccc(Cl)cc3)nn2c1=O)Nc1ccccc1 | -12.99
COc1cccc(CNC(=O)CSc2nnc3c4cc(-c5cc(C)ccc5C)nn4ccn23)c1OC | -25.27
COc1ccc(N(Cc2cccc(OC)c2)S(=O)(=O)c2ccc3nnc(C)n3c2)cc1 | -1.64
CCOC(=O)c1ccccc1NC(=O)Cn1nc2c(Oc3ccccc3)nccn2c1=O | -11.47
COc1ccc(CNC(=O)CSc2nnc3c4cc(-c5ccc(C)cc5)nn4ccn23)cc1OC | -20.85
